Calls of active or inactive are those of the source. Rule for the calls: active = hit-call score of the fitted dose curve at least 0.9, where 1 is the maximum; inactive = score below 0.9.
Tests used:
[1] = ATG_Ets_CIS: Attagene CIS-FACTORIAL HepG2 Assay for human Erythroblast Transformation Specific (ETS) (AID 2282941); details: HepG2 ETS cis-reporter transcription, actives raise or lower the signal
Procedure, shortened: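 HepG2 cells transiently transfected with cis-promoter reporter transcription units were dosed for 24 h; reporter mRNA was measured by RT-PCR, 6-FAM primer extension, HpaI digestion and capillary electrophoresis, with bidirectional fitting against DMSO baseline.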

[2] = molecular target: Hepatocyte nuclear factor 3-beta (Homo sapiens) (UniProt Q9Y261); assay: ATG_FoxA2_CIS: Attagene CIS-FACTORIAL HepG2 Assay for human Forkhead box A2 (FOXA2) (AID 2282942); details: HepG2 cis-reporter transcription factor activity, 24 h; actives raise or lower the signal
Procedure, shortened: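 Endogenous transcription factor activity is captured via cis-element-driven reporter transcripts in transfected HepG2. Total RNA taken at 24 h post-dosing; labelled RT-PCR products resolved by capillary electrophoresis. Gain or loss fitted versus DMSO.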

[3] = ATG_FoxO_CIS: Attagene CIS-FACTORIAL HepG2 Assay for human Forkhead box O (FoxO) (AID 2282943); details: HepG2 Attagene cis-reporter, FoxO element, mRNA; actives raise or lower the signal
Procedure, shortened: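 24 h chemical exposure, HepG2 with transient cis-MRTU transfection. RNA extraction, oligo(dT) RT, reporter-specific PCR, primer-extension labelling, HpaI digestion, CE fragment analysis; bidirectional fit, DMSO baseline.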

[4] = ATG_GATA_CIS: Attagene CIS-FACTORIAL HepG2 Assay for human GATA Binding Protein (AID 2282944); details: HepG2 GATA cis-element reporter, Attagene multiplex mRNA; actives raise or lower the signal
Procedure, shortened: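 Endogenous transcription factor activity was captured through cis-promoter-driven reporters in transfected HepG2 cells. After 24 h exposure, reporter transcripts were quantified by RT-PCR with fluorescent capillary electrophoresis, and responses fitted both directions against DMSO.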

[5] = ATG_GLI_CIS: Attagene CIS-FACTORIAL HepG2 Assay for human Zinc Finger Protein GLI1 (AID 2282945); details: HepG2, Attagene cis-factorial reporter mRNA, GLI element; actives raise or lower the signal
Procedure, shortened: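 HepG2 cells transiently transfected with cis-promoter multiplexed reporter units report endogenous transcription factor activity. After 24 h chemical exposure, reporter mRNA was quantified by RT-PCR, 6-FAM labelling, HpaI digestion and capillary electrophoresis, with bidirectional fitting against DMSO.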

[6] = ATG_GRE_CIS: Attagene CIS-FACTORIAL HepG2 Assay for human Glucocorticoid Response Elements (GRE) (AID 2282947); details: HepG2 GRE cis-reporter, Attagene multiplex mRNA; actives raise or lower the signal
Procedure, shortened: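 Following 24 h chemical exposure of transiently transfected HepG2 cells, total RNA was reverse-transcribed and reporter cDNA amplified, fluorescently labelled and sized by capillary electrophoresis. Signal gain or loss was fitted relative to DMSO vehicle.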

[7] = ATG_ISRE_CIS: Attagene CIS-FACTORIAL HepG2 Assay for human Interferon Regulatory Factor 1 (IRF1) binding to an Interferon-Stimulated Response Element (ISRE) (AID 2282948); details: HepG2 ISRE cis-reporter (Attagene), mRNA transcription readout; actives raise or lower the signal
Procedure, shortened: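 HepG2 cells transiently transfected with multiplexed cis-promoter reporter units; after 24 h compound exposure, reporter mRNA quantified by RT-PCR, FAM labelling, HpaI digestion and capillary electrophoresis. Bidirectional fit versus DMSO baseline.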

[8] = ATG_M_32_CIS: Attagene CIS-FACTORIAL HepG2 Assay for M32 Transcription Factor (Internal Marker) (AID 2282949); details: HepG2 Attagene cis-factorial M32 reporter, mRNA; actives raise or lower the signal;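 note: background control marker of the multiplexed CIS panel rather than a real target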
Procedure, shortened: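 HepG2 cells transiently transfected with multiplexed cis-regulated reporter units, dosed 24 h. Reporter mRNA quantified by RT-PCR, 6-FAM labelling, HpaI digestion and capillary electrophoresis; bidirectional fit vs DMSO.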

[9] = ATG_M_06_CIS: Attagene CIS-FACTORIAL HepG2 Assay for M06 Transcription Factor (Internal Marker) (AID 2282950); details: HepG2 Attagene CIS-FACTORIAL M06 internal marker reporter; actives raise or lower the signal
Procedure, shortened: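 Steps: transfect HepG2 with multiplexed cis-element reporter constructs; dose chemical 24 h; extract RNA with DNase treatment; reverse-transcribe, PCR-amplify, 6-FAM label, HpaI digest; separate fragments by capillary electrophoresis. Activity fitted both directions versus DMSO.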

[10] = molecular target: Bile acid receptor (Homo sapiens) (UniProt Q96RI1); assay: ATG_IR1_CIS: Attagene CIS-FACTORIAL HepG2 Assay for human Nuclear Receptor Subfamily 1 Group H Member 4 (NR1H4), IR1 submotif (AID 2282946); details: IR1 reporter transcription, actives raise or lower the signal
Procedure, shortened: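 Transient MRTU transfection, HepG2; 24 h dosing; RNA → RT-PCR → 6-FAM primer extension → HpaI digest → capillary electrophoresis fluorescence. Gain/loss of signal fitted relative to DMSO.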

Bile acid receptor (Homo sapiens), sequence (Q96RI1 whole entry, looked up): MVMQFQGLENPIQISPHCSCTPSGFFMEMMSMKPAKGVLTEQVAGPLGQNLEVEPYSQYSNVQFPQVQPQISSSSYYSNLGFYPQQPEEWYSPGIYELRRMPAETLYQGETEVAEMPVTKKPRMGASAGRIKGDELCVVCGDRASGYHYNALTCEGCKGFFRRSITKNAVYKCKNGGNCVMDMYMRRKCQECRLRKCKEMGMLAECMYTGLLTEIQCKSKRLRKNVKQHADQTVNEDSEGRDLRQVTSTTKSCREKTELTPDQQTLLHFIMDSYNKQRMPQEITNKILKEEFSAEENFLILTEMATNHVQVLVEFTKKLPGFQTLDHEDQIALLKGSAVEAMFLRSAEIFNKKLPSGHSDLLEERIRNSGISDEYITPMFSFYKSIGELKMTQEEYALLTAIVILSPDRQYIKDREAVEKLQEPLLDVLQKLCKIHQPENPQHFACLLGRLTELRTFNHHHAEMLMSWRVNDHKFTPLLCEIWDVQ
Hepatocyte nuclear factor 3-beta (Homo sapiens), sequence (Q9Y261 whole entry, looked up): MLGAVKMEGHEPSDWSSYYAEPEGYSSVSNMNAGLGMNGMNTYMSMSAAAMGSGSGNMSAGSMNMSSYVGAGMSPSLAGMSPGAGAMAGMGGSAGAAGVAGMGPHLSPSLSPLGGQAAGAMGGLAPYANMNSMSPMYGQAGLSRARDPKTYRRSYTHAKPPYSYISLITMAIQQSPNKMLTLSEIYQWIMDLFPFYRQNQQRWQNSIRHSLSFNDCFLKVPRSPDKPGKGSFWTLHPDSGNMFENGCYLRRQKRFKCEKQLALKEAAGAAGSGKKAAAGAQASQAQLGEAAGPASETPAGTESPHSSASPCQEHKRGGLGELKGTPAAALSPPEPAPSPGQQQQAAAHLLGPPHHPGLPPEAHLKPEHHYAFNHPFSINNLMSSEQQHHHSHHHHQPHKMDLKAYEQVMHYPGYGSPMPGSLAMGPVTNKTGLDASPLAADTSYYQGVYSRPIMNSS

Structure (SMILES)	AC50 [1]	outcome [2]	outcome [3]	outcome [4]	outcome [5]	outcome [6]	outcome [7]	outcome [8]	outcome [9]	outcome [1]	outcome [10]	AC50 [5]	AC50 [10]	AC50 [7]	AC50 [2]	AC50 [6]	AC50 [8]	AC50 [9]
CC(c1ccc(O)cc1)c1ccc(O)cc1	137 µM (active)	inactive	inactive	inactive	inactive	inactive	inactive	inactive	inactive									
BrCC(Br)c1ccccc1 (configuration not stated)		inactive	inactive	inactive	inactive	inactive		inactive	inactive	inactive	inactive							
O=S(=O)(C(Cl)(Cl)Cl)C(Cl)(Cl)Cl		inactive	inactive	inactive		inactive		inactive	inactive	inactive	inactive	19.3 µM (active)						
CCCCCCCCBr		inactive	inactive	inactive	inactive	inactive	inactive	inactive	inactive	inactive	inactive							
N#CCCC(Br)(C#N)CBr (configuration not stated)		inactive	inactive	inactive		inactive		inactive	inactive	inactive		53.6 µM (active)	53.9 µM (active)	60.8 µM (active)				
CCOC(=O)OC1=C(c2cc(C)ccc2C)C(=O)NC12CCC(OC)CC2 (configuration not stated)		inactive	inactive	inactive	inactive	inactive	inactive	inactive	inactive	inactive	inactive							
CC(C)(C)c1cc([N+](=O)[O-])cc(C(C)(C)C)c1O	52.1 µM (active)	inactive	inactive	inactive	inactive		inactive	inactive	inactive		inactive							
c1csc(-c2ccc(-c3cccs3)s2)c1			inactive	inactive	inactive	inactive		inactive	inactive	inactive	inactive				4.46 µM (active)			
O=S1OC[C@@H]2[C@H](CO1)[C@]1(Cl)C(Cl)=C(Cl)[C@@]2(Cl)C1(Cl)Cl (some centres not stated)		inactive	inactive	inactive	inactive	inactive		inactive	inactive	inactive	inactive							
C[C@H]1C(=O)O[C@@H]2CCN3CC=C(COC(=O)[C@](C)(O)[C@]1(C)O)[C@H]23		inactive	inactive	inactive	inactive	inactive		inactive	inactive	inactive	inactive							
O=NN1CCCCCCC1		inactive	inactive	inactive	inactive	inactive	inactive	inactive	inactive	inactive	inactive							
BrCc1ccc(Br)cc1		inactive	inactive	inactive	inactive			inactive	inactive	inactive	inactive							
CCCCN(CCCC)C(=S)S			inactive	inactive		inactive		inactive	inactive	inactive		140 µM (active)		126 µM (active)	100 µM (active)			
CCOP(=S)(OCC)Oc1ccc(Cl)cc1Cl		inactive	inactive	inactive	inactive	inactive	inactive	inactive	inactive	inactive								
CC(C)(C#N)N=NC(C)(C)C#N		inactive	inactive	inactive	inactive	inactive	inactive	inactive	inactive	inactive								
O=[N+]([O-])c1ccccc1O		inactive	inactive	inactive	inactive	inactive	inactive	inactive	inactive	inactive								
Nc1nc(N)nc(Cl)n1		inactive	inactive	inactive	inactive	inactive	inactive	inactive	inactive	inactive								
CC(O)(CS(=O)(=O)c1ccc(F)cc1)C(=O)Nc1ccc(C#N)c(C(F)(F)F)c1 (configuration not stated)		inactive	inactive	inactive	inactive	inactive	inactive	inactive	inactive	inactive								
O=C(NC(=O)c1c(F)cccc1F)Nc1cc(Cl)c(F)c(Cl)c1F		inactive	inactive	inactive	inactive	inactive	inactive	inactive	inactive	inactive								
COc1ccc([N+](=O)[O-])cc1O		inactive	inactive	inactive	inactive	inactive	inactive	inactive	inactive	inactive								
O=S(=O)(Oc1ccc(Cl)cc1)c1ccc(Cl)cc1		inactive	inactive	inactive	inactive	inactive	inactive	inactive	inactive	inactive								
Clc1cccc(Cl)c1Cl		inactive	inactive	inactive	inactive	inactive	inactive	inactive	inactive	inactive								
O=C(N[C@H]1CN2CCC1CC2)c1ccc2c(c1)OCCO2		inactive	inactive	inactive	inactive	inactive	inactive	inactive	inactive	inactive								
CCCCCCCCCCCCc1cccc(S(=O)(=O)O)c1		inactive	inactive	inactive	inactive	inactive	inactive	inactive	inactive	inactive								
CCCCCCCCCCCCCCC(Br)C(=O)O (configuration not stated)			inactive	inactive			inactive			inactive		137 µM (active)			62.4 µM (active)	159 µM (active)	164 µM (active)	183 µM (active)
N#Cc1ccccc1N		inactive	inactive	inactive	inactive	inactive	inactive	inactive	inactive	inactive								
